As usually defined, the viability is a read-out of living cells in per cent, often relative to untreated cells.

The assay in a line: reversal of MRP1-mediated doxorubicin resistance, primary screen, H69AR cells, doxorubicin co-treatment (AID 602).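 For differential viability (reversal): larger differential means the compound sensitizes cells more to doxorubicin.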 The conditions noted are these: CellTiter-Glo, 72 h, at 10 µM; for differential viability (reversal): stronger effect = higher value. A general note: Cellular ATP, detected with luciferase, serves as a proxy for viable cell number.
The mark [1] stands for this setting: H69AR cells + 2 uM doxorubicin, measured here: viability with 2 uM doxorubicin, stronger effect = lower value.
The mark [2] stands for this setting: H69AR cells, measured here: cytotoxicity without doxorubicin.

Out of some 85,000 compounds screened, about 35 (0.04%) were called active.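 Rule for the calls: active = viability drop by adding the cancer drug above about 55%, with treated viability meeting a 40% cutoff (limit read from the data); inactive = the rest, inconclusive results apart.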 The full list was thinned out, with actives kept by preference.

For the compound `CCSc1ccccc1C(=O)NCc1ccc(OC)cc1`, the differential viability (reversal) (H69AR cells + 2 uM doxorubicin) is 7.76% (inactive). Moreover, the viability under setting [1] was determined as 84.9% and the viability under setting [2] turned out to be 92.6%.

`CCCC(C)C(=O)Nc1ccc(NC(C)=O)cc1` (centres undefined): the differential viability (reversal) (H69AR cells + 2 uM doxorubicin) was 22.1% (inactive). Besides, the viability under setting [1] worked out at 80.5% and the viability under setting [2] is 103%.

With `Cc1ccc(NC(=O)Nc2ccc3oc(C)nc3c2)cc1`, for the setting “H69AR cells + 2 uM doxorubicin”, the differential viability (reversal) was -17% (inactive). Besides, the viability amounted to 91.5% under setting [1] and 74.5% under setting [2].

In the case of `CC(C)(C)NC(=O)Cn1c(SCC(=O)Nc2nccs2)nc2ccccc21`, the differential viability (reversal) (H69AR cells + 2 uM doxorubicin) is 7.96% (inactive). Besides, the viability was found to be 84.5% under setting [1] and 92.5% under setting [2].

Turning to `COc1ccc(NC(=O)Nc2ccc3nc(C)c(C)nc3c2)cc1`, the differential viability (reversal) (H69AR cells + 2 uM doxorubicin) is 5.42% (inactive). The viability stood at 85.3% under setting [1] and 90.7% under setting [2].

On to `C=CCc1ccc(OCCOc2cccc(/C=N/n3cnnc3)c2)c(OC)c1`, for which the differential viability (reversal) (H69AR cells + 2 uM doxorubicin) was 9.09% (inactive). For the same compound, the viability reads like this: under setting [1], 71.3%; under setting [2], 80.3%.

As to `Cc1ccc(CN(N=Nc2nonc2N)c2nonc2N)c(C)c1`, where the note is “H69AR cells + 2 uM doxorubicin”, the differential viability (reversal) is 2.63% (inactive). For the same compound, the viability under setting [1] was found to be 76.9% and the viability under setting [2] stood at 79.6%.

Regarding `Cc1cc(C)n(-c2nnc(C)n2NC(=O)c2cccc(Cl)c2)n1`, the differential viability (reversal) (H69AR cells + 2 uM doxorubicin) is -4.55% (inactive). The viability by setting is: under setting [1], 92.7%; under setting [2], 88.1%.

With `O=C(Nc1ccc(Cl)cc1)c1cc2nc(C3CC3)cc(C(F)(F)F)n2n1`, under “H69AR cells + 2 uM doxorubicin”, the differential viability (reversal) was 10.2% (inactive). Besides, the viability by setting is: under setting [1], 69.3%; under setting [2], 79.5%.

Consider `COc1cc(OC)nc(NC(=O)CCl)n1`, for which the differential viability (reversal) (H69AR cells + 2 uM doxorubicin) was 4.9% (inactive). The viability reads like this: under setting [1], 93.8%; under setting [2], 98.7%.

As for `COC(=O)C1=C(Nc2ccc(C)cc2)C=C(C)C(C(=O)OC)C1c1ccc(F)cc1` (centres undefined), the differential viability (reversal) (H69AR cells + 2 uM doxorubicin) is -31.5% (inactive). The viability runs as follows: under setting [1], 43.6%; under setting [2], 12.1%.

Regarding `CSc1ccccc1NC(=O)c1cc(C2CC2)on1`, the differential viability (reversal) (H69AR cells + 2 uM doxorubicin) is -6.53% (inactive). Moreover, the viability reads like this: under setting [1], 97.2%; under setting [2], 90.7%.

Regarding `CCn1nccc1C(=O)Nc1ccc(S(=O)(=O)NC23CC4CC(CC(C4)C2)C3)cc1`, the differential viability (reversal) (H69AR cells + 2 uM doxorubicin) is -7.56% (inactive). The viability reads like this: under setting [1], 84%; under setting [2], 76.5%.

For `O=C(NC1CCCC1)C(c1ccccn1)N(C(=O)c1csnn1)C1CCCC1` (centres undefined), for the setting “H69AR cells + 2 uM doxorubicin”, the differential viability (reversal) is 0.73% (inactive). For the same compound, the viability is, setting by setting: under setting [1], 80.5%; under setting [2], 81.2%.

On to `CC1(C)COC(c2cccn2Cc2ccccc2Cl)=N1`, for which the differential viability (reversal) (H69AR cells + 2 uM doxorubicin) is 13.1% (inactive). Besides, the viability under setting [1] is 90.7% and the viability under setting [2] came to 104%.

Consider `COc1ccc(CCNS(=O)(=O)c2ccc(Cl)s2)cc1OC`, for which the differential viability (reversal) (H69AR cells + 2 uM doxorubicin) is 13.7% (inactive). For the same compound, the viability was determined as 79.3% under setting [1] and 93% under setting [2].

Regarding `CCC(=O)NC(Nc1cc(C)ccn1)(C(F)(F)F)C(F)(F)F`, the differential viability (reversal) (H69AR cells + 2 uM doxorubicin) was 7.06% (inactive). The viability reads like this: under setting [1], 92%; under setting [2], 99%.

Consider `CC(C)(C)c1ccc(C(=O)NNC(=O)Cc2ccccc2)cc1`, for which, where the note is “H69AR cells + 2 uM doxorubicin”, the differential viability (reversal) was 9.15% (inactive). The viability under setting [1] is 85.9% and the viability under setting [2] is 95%.

As to `O=C(CSc1nc2cccnc2n1Cc1ccccc1)N1CCc2ccccc21`, under “H69AR cells + 2 uM doxorubicin”, the differential viability (reversal) was 10.8% (inactive). Further, the viability is 59.3% under setting [1] and 70.1% under setting [2].

In the case of `COc1c(F)c(F)c(C(=O)O)c(Nc2ccccc2C)c1F`, the differential viability (reversal) (H69AR cells + 2 uM doxorubicin) is 3.75% (inactive). Moreover, the viability under setting [1] is 94.8% and the viability under setting [2] is 98.5%.

As to `CCn1c(-c2ccoc2C)n[nH]c1=S`, the differential viability (reversal) (H69AR cells + 2 uM doxorubicin) was 3.26% (inactive). For the same compound, the viability by setting is: under setting [1], 86.2%; under setting [2], 89.5%.

With `Cc1ccc(SCCC(=O)OCC(=O)Nc2ncc(Cl)cc2Cl)cc1`, the differential viability (reversal) (H69AR cells + 2 uM doxorubicin) was 6.94% (inactive). Moreover, the viability is, setting by setting: under setting [1], 72.7%; under setting [2], 79.6%.

Turning to `O=C1CC(Sc2ncn[nH]2)C(=O)N1c1ccccc1` (centres undefined), the differential viability (reversal) (H69AR cells + 2 uM doxorubicin) is 9.11% (inactive). Moreover, the viability turned out to be 87% under setting [1] and 96.1% under setting [2].

Take `COc1ccc(-n2nc(C(=O)NCC(=O)Nc3cccc(C)n3)c3ccccc3c2=O)cc1`: the differential viability (reversal) (H69AR cells + 2 uM doxorubicin) was -0.23% (inactive). The viability by setting is: under setting [1], 74.5%; under setting [2], 74.2%.

Consider `Cc1ccccc1N1CCN(CCCOc2ccc3c(C)cc(=O)oc3c2)CC1`, for which, under “H69AR cells + 2 uM doxorubicin”, the differential viability (reversal) was -14.1% (inactive). The viability came to 72.8% under setting [1] and 58.7% under setting [2].

With `O=C(CSc1nnc(-c2cccnc2)n1CCc1ccccc1)NCc1ccccc1`, the differential viability (reversal) (H69AR cells + 2 uM doxorubicin) is 20.9% (inactive). Moreover, the viability under setting [1] stood at 68.7% and the viability under setting [2] is 89.6%.

`COc1ccc(CNC(=O)CCn2cccc2)cc1`: under “H69AR cells + 2 uM doxorubicin”, the differential viability (reversal) was -1.19% (inactive). Further, the viability runs as follows: under setting [1], 100%; under setting [2], 98.9%.

For the compound `Cc1cccn2c(=O)c(/C=C(\C#N)S(=O)(=O)c3ccc(Cl)cc3)c(N3CCC(C(N)=O)CC3)nc12`, the differential viability (reversal) (H69AR cells + 2 uM doxorubicin) is -6.85% (inactive). Moreover, the viability under setting [1] is 89% and the viability under setting [2] came out at 82.2%.

As for `Cc1ccc(OCc2nnc(NC(=O)OCC(C)C)s2)cc1`, the differential viability (reversal) (H69AR cells + 2 uM doxorubicin) was 9.33% (inactive). The viability is, setting by setting: under setting [1], 92.3%; under setting [2], 102%.

For the compound `CCCc1nc2scc(-c3ccc(C)cc3)c2c(=O)n1N`, the differential viability (reversal) (H69AR cells + 2 uM doxorubicin) was -37.7% (inactive). The viability by setting is: under setting [1], 83.8%; under setting [2], 46.1%.

In the case of `Cc1ccc(F)c(NC(=O)CCc2ccccc2)c1`, the differential viability (reversal) (H69AR cells + 2 uM doxorubicin) is 2.31% (inactive). The viability is, setting by setting: under setting [1], 95.5%; under setting [2], 97.8%.

For `CCCC1NC(=O)NC(C)=C1C(=O)OCC` (centres undefined), for the setting “H69AR cells + 2 uM doxorubicin”, the differential viability (reversal) was 2.9% (inactive). For the same compound, the viability under setting [1] stood at 96.9% and the viability under setting [2] came out at 99.8%.

For the compound `CCOC(=O)N1CCC(Nc2c(NCCCN3CCN(CC)CC3)c(=O)c2=O)CC1`, the differential viability (reversal) (H69AR cells + 2 uM doxorubicin) is 2.1% (inactive). Also, the viability is, setting by setting: under setting [1], 109%; under setting [2], 112%.

For `O=c1cc(CN2CCN(c3cccc(Cl)c3)CC2)c2cc3c(cc2o1)CCCC3`, the differential viability (reversal) (H69AR cells + 2 uM doxorubicin) was 36.9% (inactive). Further, the viability was found to be 82.6% under setting [1] and 120% under setting [2].

`CCOc1cc2[nH]c(=S)n(CCN3CCCCC3C)c(=O)c2cc1OCC` (centres undefined): the differential viability (reversal) (H69AR cells + 2 uM doxorubicin) was 3.92% (inactive). Further, the viability came out at 78.5% under setting [1] and 82.5% under setting [2].

With `Cc1cc(C(=O)Nc2ccccc2N2CCOCC2)c2ccccc2n1`, the differential viability (reversal) (H69AR cells + 2 uM doxorubicin) is -7.84% (inactive). Moreover, the viability reads like this: under setting [1], 75.7%; under setting [2], 67.9%.

For the compound `CCNc1nc(NC(C)C)nc(OCCOC(=O)c2ccccc2)n1`, the differential viability (reversal) (H69AR cells + 2 uM doxorubicin) is -9.76% (inactive). The viability runs as follows: under setting [1], 93.2%; under setting [2], 83.5%.

Regarding `CCn1nccc1C(=O)Nc1ccc(Cl)c(Cl)c1`, the differential viability (reversal) (H69AR cells + 2 uM doxorubicin) is 8.65% (inactive). For the same compound, the viability was determined as 68.4% under setting [1] and 77% under setting [2].

(Values after PubChem BioAssay AID602 (SRMLSC, 2007).)
